Bioassay records deposited in PubChem BioAssay by several laboratories.
C8 TRAIL sens: viability loss with TRAIL in NB7+C8 cells, primary screen, TRAIL sensitizer project, cell-based, ATPlite luminescence | inhibition (viability loss, TRAIL sensitization), % at 10 µM | 1% of 360,000 active | AID 624354, 2012;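 active means compounds causing at least 50% loss of cell viability in the single-dose screen, relative to plate controls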
TROY signal inh: inhibitors of TROY-driven NF-kB signaling, primary screen, Q293 LMP1-TROYcd cells, NF-kB luciferase, uHTS; 0.98% of 360,000 active; inhibition, % at 10 µM; Q293 LMP1-TROYcd NF-kB luciferase reporter, 4 h;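 active means compounds whose plate-normalised and pattern-corrected inhibition of the luciferase reporter signal at the single screening dose is 50% or more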
HSP90 refold inh: HSP90 inhibitors, primary screen, cell lysate, luminescence | Rabbit reticulocyte lysate, luciferase refolding luminescence, 3 h | inhibition, % at 5.6 µM | 0.91% of 290,000 active | AID 1789, 2009;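 active means inhibition above the screen-wide mean plus 3 SD, computed separately per campaign, cut at about 16% in these data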;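 further: 0% = DMSO wells and 100% = 60 µM geldanamycin wells; inhibitors lower the luminescence because luciferase stays unfolded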
Platelet DG rel: inhibitors of platelet dense granule secretion, primary screen, cell-based, MLPCN, human platelets. human platelet-rich plasma, SFLLRN dense granule ATP release, luminescence. inhibition, %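 (compounds screened at 7.5 µM in platelet-rich plasma)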. 0.22% of 300,000 active;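 active means mean replicate score, as percent of positive control, at or above 50; inconclusive means mean below 50 but at least one replicate at or above 50; inactive means mean and every replicate below 50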
PPC-1+TRAIL kill: compounds killing PPC-1 cancer cells with TRAIL present, primary screen, TRAIL potentiator project, ATPLite luminescence, uHTS | PPC-1 cells + TRAIL, ATPLite viability luminescence | cell killing (% activity), % at 4 µM or 5 µM | 0.41% of 220,000 active | AID 1443, 2008;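 active means cell killing above 50% in the first pass at 4 µM, then a duplicate retest at 5 µM averaging 50% or more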;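 further: plate controls were cells with TRAIL plus DMSO for no effect and medium-only wells lacking cells for full effect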
TWEAK Fn14 block: inhibitors of TWEAK-Fn14 signaling, primary screen, luciferase reporter cells, uHTS. TWEAK-stimulated Fn14 reporter cells, luciferase luminescence, 8 h. inhibition, % at 10 µM. AID 1159606, 2016. 2% of 360,000 active; in the data active means inhibition above about 50%
Numbers without * were called inactive; ? = inconclusive; / = no result shown. Most compounds without a hit are left out; they make up all but 3.5% or so of the library.

SMILES	C8 TRAIL sens	TROY signal inh	HSP90 refold inh	Platelet DG rel	PPC-1+TRAIL kill	TWEAK Fn14 block
CC(C)Cc1ccc(C(C)CC2=CCC(CN(C)C)C2=O)cc1 (stereo not drawn)	90.6*	0.5	/	/	/	14.6
COc1ccccc1C(=O)NNC(=S)NC(=O)c1sc2ccccc2c1Cl	9.5	-33.7	3.5	-5.2	4.1	-15.6
Nc1cc(-c2cccc([N+](=O)[O-])c2)[nH]n1	-2.9	7.4	-0.8	-3.7	6.7	-7.9
Cc1noc2ncnc(Sc3ccc(Cl)cc3)c12	18.2	49.0	8.4	-0.8	8.1	65.2*
CN(C)CCCN(C(=O)c1nc2ccccc2s1)c1nc2ccc(F)cc2s1	1.8	-19.5	/	-0.6	/	18.5
Cc1cc(NC(=O)CCS(=O)(=O)c2nc(-c3ccccc3)cc(C(F)(F)F)n2)no1	-1.5	56.2*	/	/	1.1	53.9*
O=C(Nc1ccc(-c2nc3ccccc3o2)c(O)c1)c1cc(-n2cnnc2)ccc1Cl	29.1	38.3	-1.2	-1.5	38.8	66.2*
CCOC(=O)[C@@H]1[C@H]2COc3cc(OC)ccc3[C@H]2N2C(=O)N(c3ccc(C(F)(F)F)cc3)C(=O)[C@]12C	6.4	38.9	/	/	/	74.4*
CCOC(=O)c1cc([N+](=O)[O-])cc([N+](=O)[O-])c1Sc1ncnc2nc[nH]c12	67.3*	-13.4	/	/	/	0.2
C/C(=N/NC(=O)c1cc(C(C)C)[nH]n1)c1cccs1	24.7	-35.0	5.9	11.8	23.5	52.0*
O=C1NC[C@@H](CCCCN2C[C@H](Cc3ccccc3)N(Cc3ccccc3)C(=O)C2=O)N(Cc2ccccc2)C1=O	-6.6	1.9	/	/	/	8.5
CCOc1ccc(NC(=O)/C=C/c2ccccc2)c([N+](=O)[O-])c1	-3.9	-64.8	-0.3	-9.6	1.9	-40.7
CCc1ccc(-c2cn(-c3nc(C)cc(C)n3)c(=N)o2)cc1	3.3	-0.7	-5.5	0.1	5.3	90.9*
S=c1[nH]nc(COc2ccc(Cl)cc2)n1Cc1ccco1	-4.4	-12.9	3.0	-3.4	-4.1	-11.6
CC/C(=N\NC(=O)c1csc(C)c1C)c1cccs1	50.5*	-23.3	-1.7	-1.4	39.7	-9.3
CC1CN(S(=O)(=O)c2ccc(C(=O)Nc3nc(-c4cc5ccccc5o4)cs3)cc2)CC(C)O1 (stereo not drawn)	42.4	36.6	-1.0	2.5	-0.3	66.8*
N#C/C(=C\N1CCCCC1)S(=O)(=O)c1ccc(Cl)cc1	-1.6	3.9	1.0	9.9	-2.5	0.1
Nc1ccc(S(=O)(=O)c2cc(O)c3ccccc3c2O)cc1	-2.7	74.1*	/	/	/	78.6*
Cc1csc(=O)n1CCC(=O)OCC(=O)Nc1cc([N+](=O)[O-])ccc1Cl	3.3	-0.9	/	-0.6	/	-0.6
COc1cc(/C=N/NC(=O)c2nnn(-c3nonc3N)c2C(C)C)ccc1OCc1ccc(F)cc1	32.1	38.2	0.3	9.4	/	76.3*
CCS(=O)(=O)c1cc([N+](=O)[O-])c(Sc2ccccc2NC(C)=O)s1	-0.4	68.4*	4.0	-18.5	-12.5	61.3*
Cc1ccc(N)c([N+](=O)[O-])c1	-19.2	-2.9	/	/	/	0.7
CCOc1ccc(C(C(=O)NC(C)(C)C)N(CCOC)C(=O)CCC(=O)Nc2nccs2)cc1 (stereo not drawn)	6.6	-2.6	-0.7	1.9	/	26.2
COc1ccc2[nH]c(=O)c(CN(Cc3cccs3)S(=O)(=O)c3c(C)ccc4nsnc34)cc2c1	25.4	25.2	-0.4	-2.5	-2.9	60.6*
O=C(N/N=C/c1coc2ccc(Cl)cc2c1=O)c1ccncc1	8.9	31.9	-5.4	-5.7	/	54.5*
SMILES	C8 TRAIL sens	TROY signal inh	HSP90 refold inh	Platelet DG rel	PPC-1+TRAIL kill	TWEAK Fn14 block
Cc1cc2ncc(-c3ccccc3)nc2cc1C	26.8	-19.4	14.7	7.3	/	39.8
CN(C)S(=O)(=O)c1cccc(C(=O)OCC(=O)c2c(N)n(C)c(=O)n(C)c2=O)c1	-0.7	10.2	-4.0	21.8	26.5	0.4
O=C(NC1CCCCC1)C1c2ccccc2OCC(=O)N1C1CC1 (stereo not drawn)	-6.1	10.2	/	/	/	-5.8
Nc1nonc1-n1nnc(C(=O)N/N=C/c2ccc(O)cc2)c1CN1CCCCCC1	0.2	-31.2	/	8.6	/	-30.5
CCCCCCCCCC[n+]1cccc2c3ccccc3ccc21	44.2	51.2*	1.7	8.7	36.5	73.0*
CCn1nccc1C(=O)Nc1ccc(C)c(C)c1	9.4	-52.6	-4.7	17.0	/	-17.4
COc1ccc(N=C2O/C(=C/c3sc(=S)n(CC4CCCO4)c3O)N=C2C#N)cc1 (stereo not drawn)	-2.0	-1.5	-0.6	3.9	-11.1	5.0
COc1ccc(C(=O)Nc2nc(-c3ccc([N+](=O)[O-])cc3)c(-c3ccccc3)s2)cc1	5.9	6.0	2.1	0.9	/	56.7*
Cc1ccc(C2=C/C(=C/c3cccs3)C(=O)O2)cc1	-2.6	-31.8	3.8	8.2	13.3	52.9*
CCn1c(SCC(=O)N2CCN(c3ccccc3)CC2)nnc1-c1cc2cc(Cl)ccc2o1	9.2	59.2*	-3.4	-2.6	1.4	46.7
CCc1ccc(/C=N/NC(=O)c2nnn(-c3nonc3N)c2CN2CCOCC2)cc1	13.2	5.8	4.1	49.6*	/	-24.1
O=C(COC(=O)c1nc(Cl)ccc1Cl)c1ccc[nH]1	-7.4	8.2	/	-14.9	/	-1.5
CC(C)NC(=O)/C=C/C(=O)O	-4.5	2.5	1.5	4.9	2.4	0.3
CC(C(=O)NC(C)(C)C)N(C(=O)CS(=O)CC(=O)Nc1ccc(F)cc1)c1ccccc1F (stereo not drawn)	8.6	16.7	0.9	9.0	11.3	-12.3
O=C(COc1ccccc1)Nc1ccc(Cl)cn1	1.1	-41.5	1.2	-1.1	-5.5	-15.2
COc1ccccc1Cc1c(-c2ccco2)nc2c(C)cc(Br)cn12	13.0	10.1	/	/	/	69.0*
COc1cccc(/C=C/C(=O)N2CCN(S(=O)(=O)c3ccccc3)CC2)c1OC	1.1	-18.4	-2.1	4.3	14.9	73.4*
CC(=O)/C(=C/N(C)C)C(=O)Nc1ccc(Cl)cc1Cl	-1.6	14.2	-3.5	1.5	21.9	-3.4
O=C(COC(=O)CCC(=O)c1ccc(F)cc1)Nc1cccc(S(=O)(=O)N2CCCC2)c1	-14.8	5.3	-0.3	58.6*	12.0	6.1
Cc1ccccc1CN1CCN(C/C=C/c2ccccc2)CC1	-16.0	12.0	6.7	13.2	16.6	58.0*
Cc1ccc(-c2cc3onc(-c4ccccc4)c3c(=O)n2C)cc1	77.6*	88.6*	/	/	/	102.0*
C=CCn1c(C)cc(C(=O)COC(=O)c2ccc(N)c([N+](=O)[O-])c2)c1C	9.1	7.4	-2.6	9.0	13.2	35.1
